# Measured values as given in PubChem BioAssay AID686979 (National Center for Advancing Translational Sciences (NCATS), 2013).
# Out of some 420,000 compounds screened, about 50,000 (12%) were called active. A call without a number means that no potency is given here. About 26% were inconclusive and are not listed. For the sample, actives were picked, then their nearest neighbours and some compounds at random. Values without a mark were called inactive. Calls follow the shape of the dose curve; as a rule, active = well fitted inhibition curve with a large enough effect; inconclusive = small, poorly fitted or top-dose-only effect; inactive = flat fitted curve, though single readings scatter.
# Assay: qHTS for Inhibitors of human tyrosyl-DNA phosphodiesterase 1 (TDP1): qHTS in cells in presence of CPT; also: nearly all actives have a fitted effect of over 55% in size
# Details: chicken DT40 Tdp1-/-;hTDP1 cells + 20 nM CPT, ATP luminescence, 48 h; series mostly up to 46.2 µM
# Summary of the method: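 Cell growth measured by CellTiter-Glo luminescence after a minimum 48 h, 37 C compound exposure with 20 nM CPT in Tdp1-knockout DT40 cells stably expressing hTDP1, seeded 400/well; qHTS titration format.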
# Potency is read from the fitted curve at half-maximal effect.
Structure (SMILES),Potency,"activity change, negative = growth inhibition"
Cc1ccccc1C(=O)Nc1ccc(N2CCCCCC2)cc1,14.6 µM (active),
Nc1nnnn1/N=C/c1cc([N+](=O)[O-])ccc1O,inactive,
CCCCCCNC(=O)CSc1nccn1Cc1ccccc1,inactive,
O=C(Cc1c(O)c2ccccc2[nH]c1=O)NCc1ccccc1,inactive,
CCN(C[C@H]1N[C@@](CC)(C(=O)OC)[C@H]2C(=O)N(C)C(=O)[C@@H]12)C(=O)Nc1ccc(F)cc1,inactive,
O=C(NCc1ccccc1)C1c2ccccc2OCC(=O)N1C1CC1 (centres undefined),inactive,
CCN(C(=O)Cn1c(=O)nc(-c2ccccc2)c2cc(Cl)ccc21)c1cccc(C)c1,inactive,
CCN(CC(=O)Nc1cc(Cl)ccc1C)C(=O)Cn1c(=O)cnc2ccccc21,inactive,
CCOC(=O)c1c(-c2ccccc2)oc2ccc(OCC(=O)NN)cc12,inactive,
COC(=O)C(C)N=Cc1ccccc1 (centres undefined),inactive,
CCCCc1ccc(S(=O)(=O)NC(=O)C2(C)CCN2C(=O)c2ccccc2)cc1 (centres undefined),inactive,
COc1ccc(S(=O)(=O)NCc2cccn2Cc2cccc(C)c2)cc1,inactive,
C=C1C=C(C)n2ncc(C(=O)Nc3ccccc3O)c2N1,inactive,
Cn1nnnc1SCC(=O)NNC(=O)c1ccc(Br)cc1,inactive,
COCCNC(=O)CSc1nc(N)c(NC(=O)c2ccco2)c(=O)[nH]1,inactive,
CCc1ccc(NC(=O)Cn2nnc(C(=O)NCc3ccc(OC)cc3)c2N)cc1,inactive,
COc1ccccc1CNC(=O)Cn1cc2c(n1)CCCC2,inactive,
COc1cccc(NC(=O)COC(=O)/C=C/c2ccco2)c1,inactive,
Cc1ccn2c(=O)c(NC(=O)c3cccc4ccccc34)c(C)nc2c1,inactive,
O=c1c2c(-c3ccccc3)ccnc2[nH]n1-c1ccccc1,inactive,
CCOC(=O)c1cc(NC(=O)c2cccnc2)cc(C(=O)OCC)c1,inactive,
Cc1ccc(S(=O)(=O)N2CC(C)N(S(C)(=O)=O)C2)cc1 (centres undefined),inactive,

Structure (SMILES),Potency,"activity change, negative = growth inhibition"
CC(=O)Nc1ccc(-c2csc(NC(=O)Nc3ccccc3)n2)cc1,3.66 µM (active),
CC(C)(C)OC(=O)N1CCC(C(=O)NNC(=O)c2ccc(Cl)cc2Cl)CC1,inactive,
CCC(=O)Nc1ccc2nn(-c3ccc(F)cc3)nc2c1,inactive,
CCCn1nc(NS(=O)(=O)c2ccccc2)c2cc3cc(C)ccc3nc21,inactive,
CCN(CC)c1ccc(/C=N/NC(=O)c2cnccn2)c(O)c1,5.17 µM (active),
COc1ccc(C(=O)C2CCCN(S(=O)(=O)c3cccc(C)c3)C2)c(C)c1 (centres undefined),16.4 µM (active),
CC(C)=C1SC(N2CCN(c3cccc(C)c3)CC2)=NC1=O,20.6 µM (active),
CCc1ccc(S(=O)(=O)c2nnn3c2nc(N2CCN(CC)CC2)c2sccc23)cc1,inactive,
Cc1ccc(C(=O)N/C(=C\c2ccco2)C(=O)NC2CCS(=O)(=O)C2)cc1 (centres undefined),inactive,
CC1CCCCC1NC(=O)COc1ccc(C#N)cc1 (centres undefined),inactive,
CCOc1ccc(C(=O)Nc2c3c(nn2-c2ccccc2)CS(=O)(=O)C3)cc1,inactive,
C#CCOCCOCCOCCNc1nc(N2CCN(C(=O)C([C@@H](C)CC)n3cc(C(N)COC(=O)C(F)(F)F)nn3)CC2)nc(N2CCN(C(=O)[C@H](CCCCN)n3cc(C(N)CC(C)C)nn3)CC2)n1 (some centres undefined),inactive,
COc1ccc(CN(CC(=O)NC2CCCC2)C(=O)CCC(=O)Nc2cc(C)on2)cc1,inactive,
CN(c1ccccc1)S(=O)(=O)c1ccc(Cl)c(C(=O)NCCc2c[nH]c3ccccc23)c1,14.6 µM (active),
COc1ccc(CCNC(=O)Cn2c(=O)n(CC3CCCO3)c(=O)c3ccccc32)cc1OC (centres undefined),inactive,
CC(C)C1=CC2=CC[C@H]3[C@](C)(C(=O)O)CCC[C@]3(C)C2CC1 (some centres undefined),,26.1% [at 9.04 µM]
CC(=O)N(Cc1cc(=O)[nH]c2ccccc12)c1ccc(C)cc1C,inactive,
COC(=O)c1onc(-c2c(OC)cc(OC)cc2OC)c1C(=O)OC,inactive,
COCCNC(=O)c1ccc(S(=O)(=O)c2ccc(Cl)cc2)c(NC(C)=O)c1,inactive,
O=C(Cc1ccccc1)Nc1ccc(C(=O)Nc2ccccc2C(=O)O)cc1,inactive,
Cc1ccc(C(=O)NNC(=O)OC(C)(C)C)c(Cl)c1,inactive,
CC1=CC(C)(C)NC(=S)N1c1ccccc1,20.6 µM (active),

Structure (SMILES),Potency,"activity change, negative = growth inhibition"
COc1cc(C(=O)Nc2ccc(-n3c(C)nc4ccccc4c3=O)cc2)cc(OC)c1OC,16.4 µM (active),
O=C(COC(=O)CCOc1ccccc1)Nc1cc(S(=O)(=O)N2CCCCC2)ccc1Cl,inactive,
CCn1c(C)cc(=O)cc1-c1ccc(Cl)cc1,inactive,
COc1ccccc1NC(=O)C1=C(C)Nc2ncnn2C1c1sccc1C (centres undefined),inactive,
O=C(CC1C(=O)NCCN1CC(c1ccccc1)c1ccccc1)NCCc1cn[nH]c1 (centres undefined),inactive,
O=C(COC(=O)c1ccc(F)cc1)NCC1COc2ccccc2O1 (centres undefined),inactive,
O=C(NCCC1=CCCCC1)c1ccc(-n2cncn2)cc1,inactive,
Cc1ccc(NC(=O)CN(C)C(=O)c2ccc(Cl)c(S(=O)(=O)NCc3ccco3)c2)cc1,inactive,
CCc1ccc(-n2c(SCc3cc(=O)n4cc(Br)ccc4n3)nc3[nH]ncc3c2=O)cc1,23.1 µM (active),
COC(=O)CNS(=O)(=O)c1ccc(Cc2ccc(S(=O)(=O)NCC(=O)OC)cc2)cc1,inactive,
Brc1ccc(-c2csc(N/N=C/c3cccnc3)n2)cc1,inactive,
CSc1ccc(CNC(=O)C2(C)CCCN2C)cc1 (centres undefined),inactive,
COc1cccc(-n2c(=O)c3c(C)c(C(=O)N(C)C)sc3n(Cc3cccc(C)c3)c2=O)c1,inactive,
CCOc1ccc(CNC(=O)CCc2c(C)nn(-c3ccc(N4CCCCC4)nn3)c2C)cc1,25.9 µM (active),
Cc1nn(C)cc1/C=C1\CCC/C(=C\c2cn(C)nc2C)C1=O,15.8 µM (active),
CCc1ccc(NC(=O)CCNS(=O)(=O)c2cccs2)cc1,inactive,
CN(C)c1ccc(CN2CCOc3ccc(CN4CCC(O)(c5cccnc5)CC4)cc3C2)cc1,,-11.9% [at 9.04 µM]
COc1ccc(C(=O)NN(C)c2nc(-c3ccccc3)cc(C)c2S(C)(=O)=O)cc1,16.4 µM (active),
C[N+]1(CC(=O)c2cccs2)CCOCC1,inactive,
COC1C(CO)OC(n2cnc3c(=S)nc(N)[nH]c32)C1O (centres undefined),16.4 µM (active),
